Consider 9 compounds from PubChem BioAssay AID588474 (The Scripps Research Institute Molecular Screening Center, 2011).

The term inhibition denotes the percentage by which the read-out fell short of the control.

The structures appear in SMILES notation. Calls of active or inactive are those of the source.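 How the source made its calls: active means inhibition of at least 75% in the gel-based probe competition assay; inactive means inhibition below 75%.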

Sequence of Platelet-activating factor acetylhydrolase (Mus musculus) (Q60963 whole entry, looked up): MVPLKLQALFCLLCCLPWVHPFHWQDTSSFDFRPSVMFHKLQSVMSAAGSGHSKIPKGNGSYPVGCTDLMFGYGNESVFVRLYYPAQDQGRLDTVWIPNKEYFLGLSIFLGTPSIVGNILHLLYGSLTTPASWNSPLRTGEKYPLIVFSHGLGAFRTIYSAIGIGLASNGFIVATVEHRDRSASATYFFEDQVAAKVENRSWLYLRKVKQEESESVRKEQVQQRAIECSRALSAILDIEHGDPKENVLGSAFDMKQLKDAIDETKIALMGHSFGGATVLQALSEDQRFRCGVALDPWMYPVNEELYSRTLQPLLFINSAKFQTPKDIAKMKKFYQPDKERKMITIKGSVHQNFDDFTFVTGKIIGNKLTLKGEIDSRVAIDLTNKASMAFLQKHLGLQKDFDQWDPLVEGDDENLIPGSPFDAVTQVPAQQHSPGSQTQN

The experiment concerns the target Platelet-activating factor acetylhydrolase (Mus musculus) (UniProt Q60963). Put plainly: recombinant plasma PAF acetylhydrolase inhibition – biochemical, gel-based competitive ABPP, fluorescence, orthogonal assay, late-stage follow-up (AID 588474). To be noted: recombinant mouse pPAFAH, FP-Rh fluorescence, at 5 µM, active compounds read high.
For `CN(C)C(=O)Oc1noc2cc(Cl)ccc12`, the inhibition was 99% (active).
Then `O=C(c1cccs1)c1cn(Cc2ccccc2Cl)c2ccccc12`, with 43% (inactive); and `CN1C[C@H](CNC(=O)OCc2ccccc2)C[C@@H]2c3cccc4c3c(cn4C)C[C@H]21`, with 15% (inactive).
Then `N#Cc1ccccc1Cn1cc(C(=O)c2ccccc2F)c2ccccc21`, with 8% (inactive); and `NCCc1ccc(S(=O)(=O)F)cc1`, with 16% (inactive).
With `O=C(Oc1ccc([N+](=O)[O-])cc1)N1CCC(N2CCCCC2)CC1` the figure was 84% (active); with `N#Cc1ccccc1Cn1cc(C(=O)c2cccs2)c2ccccc21`, 44% (inactive); with `O=C(c1ccco1)c1cn(Cc2ccccc2Cl)c2ccccc12`, 9% (inactive).
Turning to `Cc1cc(C(=O)CS(=O)(=O)c2ccccc2)cc(C)c1OC(=O)N(C)C`, the inhibition is 36% (inactive).
